D1 antag: antagonists of human D1 dopamine receptor; HEK293 TREx D1 cells, calcium flux, dopamine EC80; hits give low values; activity change, negative = inhibition, % at 10 µM; P21728; hit rate 3.2% among 360,000; in the data active = activity change below about -30%; also: % is scaled to controls: 0 for no effect and ±100 for the full control effect
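Tetracycline-induced HEK293 Trex D1 cells, force-coupled to calcium, dye-loaded; compounds added and read 180 s, then EC80 dopamine added and calcium flux tracked kinetically another 180 s.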
D1 agonist: agonists of human D1 dopamine receptor. HEK293 T-REx D1 cells, calcium flux, agonist mode. hit rate 1% among 360,000. activation, % at 2 µM. P21728; in the data active = activation above about 30%; also: 0% is about no effect
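Agonism was scored from calcium flux recorded over 180 s (1 read/s) after pintool compound addition, following a 10-cycle baseline. Cells were inducible force-coupled HEK293 TREx D1, plated overnight at 30 C and loaded with no-wash calcium dye.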
D1 potentiator: potentiators of human D1 dopamine receptor. P21728. HEK293 TREx D1 cells, calcium flux, dopamine EC20 potentiation. potentiation, % at 10 µM. hit rate 0.036% among 360,000. AID 504651; in the data active = potentiation above about 30%; also: 0% is about no effect
D3 ag: D3 dopamine receptor (human) agonism | P35462 | D3R DiscoveRx beta-arrestin cells, luminescence, 90 min | max activation, % | hit rate 0.58% among 410,000 | AID 652048; in the data active = max activation above about 30%; also: 0% is about no effect
Target sequence (P35462 whole entry, looked up): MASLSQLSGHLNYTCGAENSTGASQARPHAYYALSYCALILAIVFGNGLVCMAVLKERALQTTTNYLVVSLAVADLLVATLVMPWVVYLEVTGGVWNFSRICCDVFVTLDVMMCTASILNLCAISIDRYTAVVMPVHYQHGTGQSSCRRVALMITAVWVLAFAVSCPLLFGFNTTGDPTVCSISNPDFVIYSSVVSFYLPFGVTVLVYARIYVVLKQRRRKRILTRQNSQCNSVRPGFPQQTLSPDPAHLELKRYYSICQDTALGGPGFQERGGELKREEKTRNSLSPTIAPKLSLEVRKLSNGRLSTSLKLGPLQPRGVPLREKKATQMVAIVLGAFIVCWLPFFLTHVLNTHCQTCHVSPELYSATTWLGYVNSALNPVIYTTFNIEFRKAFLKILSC
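Agonist mode: compounds and dopamine controls were applied to plated cells for 90 min at 37 degrees C after an overnight attachment at 1500 cells/well. Luminescent read-out followed 30 - 60 minutes at room temperature with DiscoveRx detection reagent.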
DRD3 antagonist: antagonists of human D3 dopamine receptor. P35462. D3R cells, DiscoveRx beta-arrestin luminescence, antagonist mode; hits give low values. max response, negative = inhibition, %. hit rate 2.5% among 360,000; in the data active = max response below about -50%; inconclusive = no clear call, values can overlap the other calls; also: % is scaled to controls: 0 for no effect and ±100 for the full control effect
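Cells expressing the human receptor were seeded at 1500 cells/well, incubated overnight at 37 degrees C in 5% CO2, then exposed to library compounds with dopamine controls for 90 minutes at 37 degrees C before luminescent detection.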
* = called active by the depositor. Only some compounds are listed: those with a hit (about 6% of all), similar ones and a draw of the others.

CCOc1ccc(S(=O)(=O)Nc2cccc(C(=O)N3CC(C)OC(C)C3)c2)cc1 (centres undefined) was read as D1 antag 0.7, D1 agonist 12.5, D1 potentiator -1.2, D3 ag 4.0 and DRD3 antagonist 4.9.
CCOc1ccc(NC(=O)CN(C)C(=O)c2ccc(OCC3CCCO3)cc2)cc1OCC (centres undefined) was read as D1 antag -42.3*, D1 agonist 1.4, D1 potentiator -10.2, D3 ag 0.9 and DRD3 antagonist 7.1.
For CN(C)c1nc2c(c(=O)[nH]c(=O)n2C)n1CCOc1ccccc1 the results were D1 antag 12.4, D1 agonist 1.5, D1 potentiator -6.4, D3 ag 3.9 and DRD3 antagonist 7.2.
Screening COc1ccc(OC)c(CN2CCN(C(=O)c3ccco3)CC2)c1 returned D1 antag 3.0, D1 agonist 2.6, D1 potentiator -4.7, D3 ag 6.3 and DRD3 antagonist 3.9.
`O=C(COC(=O)Cc1c[nH]c2ccccc12)Nc1ccccc1` gave D1 antag -34.4*, D1 agonist 5.1, D1 potentiator -6.3, D3 ag 7.6 and DRD3 antagonist 9.3.
Screening Fc1ccc(Nc2ccc(-c3ccc(F)cc3)nn2)cc1 returned D1 antag -44.8*, D1 agonist 2.0, D1 potentiator -8.3, D3 ag 0.9 and DRD3 antagonist 15.5.
For COc1ccc(CCNC(=O)C(=O)NN=C2CCCCCCC2)cc1OC the results were D1 antag -74.0*, D1 agonist 1.2, D1 potentiator -7.8, D3 ag 5.8 and DRD3 antagonist 17.9.
For CC(C)(C)CNC(CO)C12CC3CC(CC(C3)C1)C2 (centres undefined) the results were D1 antag 3.6, D1 agonist 3.7, D1 potentiator 3.6, D3 ag -2.9 and DRD3 antagonist -54.4*.
Screening N#Cc1nc(Cc2cccc3ccccc23)oc1NCCCN1CCOCC1 returned D1 antag -42.0*, D1 agonist 8.3, D1 potentiator -11.2, D3 ag -11.2 and DRD3 antagonist 8.7.
Screening CC1(C)c2ssc(=S)c2-c2ccccc2N1C(=O)c1ccco1 returned D1 antag 2.8, D1 agonist 5.5, D1 potentiator -1.4, D3 ag -5.2 and DRD3 antagonist -20.6.
O=C(Cc1ccccc1)Nc1cccc(N2C(=O)C=CC2=O)c1 was read as D1 antag -5.7, D1 agonist 5.1, D1 potentiator -3.8, D3 ag -4.3 and DRD3 antagonist 5.8.
`CC1(C(=O)NCc2cccs2)Cc2c(-c3ccc(C(N)=O)cc3)ccnc2O1` (centres undefined) gave D3 ag -8.4 and DRD3 antagonist -71.4*.
Screening Cc1onc(-c2ccccc2)c1C(=O)NNC(=S)NC(=O)/C=C/c1cccs1 returned D1 antag 8.9, D1 agonist 9.4, D1 potentiator -1.1, D3 ag -25.0 and DRD3 antagonist inconclusive.
C/C=C/C(=O)OCC(=O)Nc1ccc(SC(F)F)cc1 was read as D1 antag -33.4*, D1 agonist 5.7, D1 potentiator -6.9, D3 ag 3.9 and DRD3 antagonist 0.8.
For COc1cccc(C2=CC(c3cc(OC)ccc3OC)n3nnnc3N2)c1 (centres undefined) the results were D1 antag -42.2*, D1 agonist 1.7, D1 potentiator -3.8, D3 ag -6.2 and DRD3 antagonist inconclusive.
`c1ccc(CCC2Cc3ccccc3N2)cc1` (centres undefined) gave D1 agonist -2.9, D1 potentiator -3.2, D3 ag 0.9 and DRD3 antagonist -17.0.
`CCN(CC)c1ccc2cc(C(=O)Nc3cccnc3N3CCOCC3)c(=O)oc2c1` gave D1 antag -4.2, D1 agonist 9.3 and D1 potentiator 4.7.
`Cc1ccc(C(=O)Nc2ccc(Cc3ccncc3)cc2)cc1[N+](=O)[O-]` gave D1 antag -35.1*, D1 agonist 10.4, D1 potentiator -6.0, D3 ag -6.4 and DRD3 antagonist 32.2.
Screening CC(Oc1ccccc1)C(=O)OCC(=O)Nc1sccc1C(N)=O (centres undefined) returned D1 antag -34.2*, D1 agonist 13.5, D1 potentiator -2.8, D3 ag 12.4 and DRD3 antagonist 39.0.
Screening COC(=O)c1ccc(OC(=O)CCN2c3ccccc3Sc3ccccc32)cc1 returned D1 antag -1.2, D1 agonist 2.8, D1 potentiator -4.7, D3 ag 2.7 and DRD3 antagonist 0.9.
Screening Cc1cccc(Cn2c(SCc3ccc(C(=O)NCCc4ccccc4)cc3)nc3ccncc32)c1 returned D1 antag -11.7, D1 agonist 9.1, D1 potentiator -3.9 and D3 ag -25.3.
COc1ccc(NC2CCCN(C(=O)c3ccc4[nH]c(C)c(C)c4c3)C2)cc1 (centres undefined) was read as D1 antag 6.3, D1 agonist -1.2, D1 potentiator -5.5, D3 ag -5.9 and DRD3 antagonist 1.9.
Screening COc1ccc(CN2CCC(Cc3ccccc3)CC2)c(C)c1C returned D1 antag -19.2, D1 agonist 5.4, D1 potentiator -7.8, D3 ag -21.9 and DRD3 antagonist -19.5.
For Cc1ccccc1N(C(=O)Cn1nnc(-c2ccc(F)cc2)n1)C(C(=O)NC(C)(C)C)c1ccncc1 (centres undefined) the results were D1 antag -34.6*, D1 agonist 14.0, D1 potentiator -3.6, D3 ag -8.8 and DRD3 antagonist -7.1.
For Cc1ccc(-c2noc(CCC(=O)N3CCN(c4cc(C)ccc4C)CC3)n2)cc1 the results were D3 ag 5.9 and DRD3 antagonist 53.1.
`Cc1ccc2nc(N)[nH]c(=O)c2c1Sc1ccncc1` gave D3 ag 11.5.
CCCc1nc2sc3ccccc3c(=O)c2c(=O)n1Cc1ccco1 was read as D1 antag 42.0, D1 agonist 80.2*, D1 potentiator 11.4, D3 ag -5.7 and DRD3 antagonist -23.8.
N#Cc1ccsc1NC(=O)c1cccc([N+](=O)[O-])c1 was read as D1 antag 10.6, D1 agonist 4.0, D1 potentiator 1.8, D3 ag -4.4 and DRD3 antagonist inconclusive.
Screening COc1ccc(OC)c(CN2CCN(CCc3ccccc3)C(CCO)C2)c1 (centres undefined) returned D1 antag -13.8, D1 agonist 0.1, D1 potentiator -2.9, D3 ag -15.4 and DRD3 antagonist -55.7*.
Cc1ccc(S(=O)(=O)Nc2ccc(Nc3nccn4c(-c5cccc(OC(F)(F)F)c5)cnc34)cc2)cc1 was read as D3 ag 2.4 and DRD3 antagonist 12.5.
Screening Cc1cc(C)cc(C(N)=Nc2cccc(C#N)c2)c1 returned D1 antag -50.2*, D1 agonist 1.8, D1 potentiator -4.0, D3 ag -3.9 and DRD3 antagonist 3.2.
O=C(NCCc1ccccc1)C1(c2ccccc2)CCCC1 was read as D1 antag 3.2, D1 agonist 1.6, D1 potentiator -10.7, D3 ag -4.4 and DRD3 antagonist -1.6.
For Cc1csc(NC(=O)C2CCN(S(=O)(=O)c3cccs3)CC2)n1 the results were D1 antag -2.8, D1 agonist 13.0, D1 potentiator -9.9, D3 ag -4.6 and DRD3 antagonist -12.1.

Source: PubChem BioAssay (National Center for Advancing Translational Sciences (NCATS))
